Compounds with a hit are over-represented: about 10% of the library has one in this group of screens.
G9a block: inhibitors of human histone lysine methyltransferase G9a | G9a H3K9 monomethylation, AlphaScreen, 2 h | Q96KQ7 | 350,000 tested, 8.8% active | Potency, µM (series often up to 102 µM), without a hit: top-dose activity, negative = inhibition, most hits filed as inhibitors; note: % is set by controls: 0 for no effect and ±100 for the full control effect; nearly all actives have a fitted effect of over 75% in size
Target sequence (Q96KQ7 913-1193 limits assumed): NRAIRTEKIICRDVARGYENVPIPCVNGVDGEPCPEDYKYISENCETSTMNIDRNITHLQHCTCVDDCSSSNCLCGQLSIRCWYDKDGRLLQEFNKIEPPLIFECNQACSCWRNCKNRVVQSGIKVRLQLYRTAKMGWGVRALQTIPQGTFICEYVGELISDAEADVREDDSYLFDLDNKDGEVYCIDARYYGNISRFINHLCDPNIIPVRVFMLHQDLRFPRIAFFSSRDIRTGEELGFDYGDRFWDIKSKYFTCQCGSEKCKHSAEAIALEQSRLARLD
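Using a bead-based AlphaScreen, monomethylated H3K9 product from 2 h room-temperature reactions (G9a 20 nM, peptide 500 nM, SAM 20 uM) was detected with 0.5 ug/mL rabbit anti-H3K9me1 antibody.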
JMJD2A Tudor: inhibitors of human JMJD2A Tudor domain | O75164 | AlphaScreen JMJD2A-Tudor / H3K4me3 peptide binding | Potency, µM (highest dose often 114 µM), for inactives: top-dose activity change, negative = inhibition, usual class: inhibitors | 390,000 tested, 4.4% active | AID 504339; note: % is set by controls: 0 for no effect and ±100 for the full control effect; nearly all actives have a fitted effect of over 50% in size
HP1b binding inh: blocks HP1-beta chromodomain binding to methylated histone tails; P83916; AlphaScreen HP1-beta / biotin-H3K9me3 peptide binding; Potency, µM (titrated, usually from 114 µM), for inactives: at the highest dose activity change, negative = inhibition, most hits filed as inhibitors; 390,000 tested, 0.56% active; AID 540317; note: nearly all actives have a fitted effect of over 70% in size
Target sequence (P83916 whole entry, looked up): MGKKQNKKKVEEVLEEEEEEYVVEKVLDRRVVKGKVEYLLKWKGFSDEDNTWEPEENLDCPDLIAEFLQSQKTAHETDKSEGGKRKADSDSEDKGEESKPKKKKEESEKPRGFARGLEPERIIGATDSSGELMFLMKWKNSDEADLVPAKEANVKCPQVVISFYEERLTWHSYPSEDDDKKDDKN
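Compound inhibition of the preformed complex between 50 nM HP1-beta and 50 nM biotinylated H3K9me3 peptide was read by AlphaScreen. Buffer was PBS pH 7.4 with 0.01% Tween-20. Incubations ran 30 min at room temperature, with 10 ug/mL donor/acceptor beads.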
BAZ2B block: blocks human BAZ2B; Q9UIF8; AlphaScreen BAZ2B-H3K14Ac peptide displacement; Potency, µM (top dose mostly 114 µM), inactives show at the highest dose activity change, negative = inhibition, usual class: inhibitors; 360,000 tested, 4.4% active; note: % is set by controls: 0 for no effect and ±100 for the full control effect; nearly all actives have a fitted effect of over 60% in size
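BAZ2B 50 nM plus b-H3(5-23)K14Ac 50 nM, PBS pH 7.4/0.01% Tween-20, 30 min RT; compound added (max 110 uM), 30 min RT; streptavidin donor/Ni-chelate acceptor beads 10 ug/mL final, 20 min dark; AlphaScreen read.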
GLS inhibitor: inhibitors of human glutaminase (GLS). 410,000 tested, 0.21% active. O94925. AID 624170. Potency, µM (titrated, usually from 45.5 µM), for inactives: at the top dose activity change, negative = inhibition, most hits filed as inhibitors. GLS enzymatic activity, qHTS titration; note: % is set by controls: 0 for no effect and ±100 for the full control effect
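Coupled fluorescence readout: glutamate oxidase/HRP/Amplex Red detect glutamate formed by hKGA from L-glutamine (1 mM solution added). Buffer 45 mM KH2PO4 pH 8.2, 0.02% Tween-20; reads at t0 and 30 min RT.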
The depositor's hits bear a star; ? = inconclusive; . = no result given; [ ] = another dose, or the depositor's remark. Calls come from the whole dose curve; as a rule, active = well fitted curve in the direction sought with a large enough effect; inconclusive = small, poorly fitted or top-dose-only effect, or another doubt; inactive = no such curve, though single readings can be large; an effect the other way counts as inactive or inconclusive. Potency is the fitted concentration of half-maximal effect.

SMILES	G9a block	JMJD2A Tudor	HP1b binding inh	BAZ2B block	GLS inhibitor
CN(CC(=O)Nc1ccc(Cl)c(C(F)(F)F)c1)C(=O)c1cccc(N2C(=O)CCC2=O)c1	9.4%[59 µM]	5.4%	29.8%	-5.4%	-5.1%
O=C(c1cc(-c2cccc(O)c2)on1)N1CCCC1	50.1µM*	-9.2%	10.1%	-1.0%	2.9%
CCCCC(=O)NC(=S)Nc1cccc(NC(=O)CC)c1	41.3%[0.0925 µM]	-20.9%	16.0%	3.3%	39.6%
Cc1cccc(Oc2ncnc(N)c2[N+](=O)[O-])c1C	11.7%	-2.1%	31.1%	12.0%	1.4%
O=C(NCC1CCCO1)c1csc2c1CCCCC2 (stereo unspecified)	0.4%[59 µM]	-7.7%	21.7%	3.3%	-1.6%
CCn1cc(C(=O)N(C)c2cc(C)ccc2OC)c2cc(OC)c(OC)cc2c1=O	5.1%	-7.0%	14.0%	1.6%	2.7%
CCCS(=O)(=O)c1ncc(Cl)c(C(=O)N2CCN(c3ccc(OC)cc3)CC2)n1	11.2µM*	-16.0%	36.3%	-3.1%	1.3%
Cc1ccn(CCC(=O)O)n1	.	-12.0%	33.5%	2.5%	-0.9%
Cc1cc(C(=O)CN2C(=O)NC3(CCCCC3)C2=O)c(C)n1Cc1ccco1	-36.7%	-31.7%	8.5%	?	9.8%
CCOC(=O)c1nnsc1NC(C)=O	-3.3%	-2.3%	27.7%	11.7%	-6.6%
CCCN1C(=O)C(O)(CC(=O)c2cccc(OC)c2)c2ccccc21 (stereo unspecified)	-39.4%[12.7 µM]	?	-39.0%	56.2µM*	11.7%
COc1ccccc1OCC(=O)N/N=C/C=C/c1ccc([N+](=O)[O-])o1	-13.3%[59 µM]	?	8.8%	-31.9%	14.6%
O=C1OC/C(=C(/O)c2ccc(Cl)cc2)C1=O	39.8µM*	-13.3%	60.7%	-36.2%	-2.7%
CC(C)CNc1cc(NC2CCCCC2)c2c3c(onc13)-c1ccccc1C2=O	10µM*	28.2µM*	?	25.1µM*	8.0%
CN1CCN(CC(=O)O)CC1	35.5µM*	?	1.6%	?	-0.5%
COc1ccc(C(=O)/C(C#N)=N/Nc2cccc([N+](=O)[O-])c2)cc1	?	?	?	39.8µM*	5.6%
CCOC(=O)c1cc(-c2ccccc2)sc1NC(=S)Nc1cc(C)ccn1	45.8%[12.7 µM]	-29.7%	19.3%	-35.7%	10.3%
Cc1cc(-c2ccccc2)n2ncnc2n1	10.1%	4.4%	37.1%	-16.9%	0.8%
O=C(NCC1CCCO1)c1cc(S(=O)(=O)N2CCOCC2)c(Cl)cc1Cl (stereo unspecified)	.	-9.7%	11.2%	-7.8%	0.0%
O=C(O)c1ccc(N/N=C/c2ccc(-c3ccccc3Cl)o2)cc1	56.2µM*	-10.6%	0.9%	-31.0%	-10.0%
O=S(=O)(c1ccc(Cl)s1)N1CCCc2cccc(O)c21	9.3%[59 µM]	16.2%	72.1%	14.8%	12.6%
Cc1cc(C)nc(NS(=O)(=O)c2ccc(NC(=O)C3(c4ccccc4)CCCC3)cc2)n1	56.2µM*	-19.9%	9.8%	0.1%	12.7%
O=C(NCCc1cnc[nH]1)c1cccs1	.	-5.6%	28.6%	-22.3%	2.6%
CC(C)(C)OC(=O)CN1C(=O)S/C(=C\c2ccc(-c3cccc(C(=O)O)c3)o2)C1=O	56.2µM*	.	.	?	.
Cc1cc(C)n(C(=O)CNC(=O)Cc2ccccc2)n1	17.3%[59 µM]	-9.8%	?	.	-0.3%
SMILES	G9a block	JMJD2A Tudor	HP1b binding inh	BAZ2B block	GLS inhibitor
CCCn1c2c(c(=N)c3c1CCC3)CCC2	50.1µM*	-6.2%	7.2%	?	3.8%
S=c1[nH]nc(COc2ccccc2)n1/N=C/c1ccc(Cl)c(Cl)c1	12.6µM*	?	?	-14.8%	-0.6%
CCN(CC)S(=O)(=O)c1cccc(NC(=O)CCNC(=O)NC23CC4CC(CC(C4)C2)C3)c1	50.1µM*	-27.4%	8.5%	-31.8%	-14.8%
CC(=O)c1c(C)[nH]c(C(=O)OCC(=O)c2ccc(C)s2)c1C	-3.2%[2.33 µM]	-15.3%	11.4%	56.2µM*	5.7%
COc1ccc2nc(C)cc(SCC(=O)N/N=C/c3cccc4ccccc34)c2c1	8.7%[59 µM]	-21.1%	13.7%	8.0%	1.0%
COc1ccc(NC(=O)CN2CCN(c3ccc(F)cc3)CC2)cc1Cl	-31.2%	-33.2%	-7.6%	-11.0%	15.3%
O=C(Nc1ccc(F)c(Cl)c1)C1Cc2c(-c3ccc(Cl)cc3)ccnc2O1 (stereo unspecified)	.	.	.	.	5.1%
COc1ccc(CC(=O)Nc2sc3c(c2C(=O)Nc2ccc(C)cc2)CCCCC3)cc1	10µM*	56.2µM*	4.6%	56.2µM*	-13.9%
CN(C)S(=O)(=O)c1cccc(NC(=S)NNC(=O)c2cc3ccccc3cc2O)c1	?	39.8µM*	-26.7%[57 µM]	?	?
CC1(C)CC(=O)C(N=Nc2ccc(Br)cc2)=C(O)C1	-27.0%	-9.6%	-2.6%	-28.3%	4.5%
Cc1ccc(CNC(=O)CCN2C(=O)C(C)Oc3ccc(C)cc32)cc1 (stereo unspecified)	9.8%[59 µM]	-5.5%	19.2%	10.5%	2.8%
Cc1cccc(NC(=O)Cc2ccc(-n3c(C)nc4cccnc43)cc2)c1C	-5.0%[59 µM]	-2.9%	28.2%	2.1%	-5.2%
O=C(COC(=O)c1ccccc1NCCO)NCCc1ccccc1	10.0%[0.501 µM]	-3.4%	14.5%	1.0%	3.1%
O=C(NCc1cccnc1)C1c2ccccc2C(=O)N1Cc1ccccc1 (stereo unspecified)	3.9%	-28.3%	19.2%	3.0%	-1.6%
CC(=O)Nc1ccc2nc(-c3ccco3)[nH]c2c1	?	4.5%	8.6%	-18.3%	-4.5%
O=C(CSc1cccc[n+]1[O-])c1ccc(Cl)s1	10µM*	2.9%	35.9%	-19.5%	?
O=c1c2ccccc2ncn1Cc1ccc(Cl)c(Cl)c1	.	-1.9%	45.0%	3.4%	-1.2%
CC1CCCN(S(=O)(=O)c2ccc(S(=O)(=O)N3CCC4(CC3)OCCO4)cc2)C1 (stereo unspecified)	-11.2%[59 µM]	-1.4%	20.6%	-4.5%	-10.4%
O=C(COC(=O)[C@H](Cc1c[nH]c2ccccc12)NC(=O)c1ccc(Cl)cc1)Nc1ccc2c(c1)OCO2	?	?	-13.4%	56.2µM*	11.2%
CC(C)(C)C(=O)NC(CC(=O)O)c1ccccc1 (stereo unspecified)	50.1µM*	-6.2%	46.6%	-10.6%	1.9%
CN1CCC(N(C)S(=O)(=O)c2ccc(NC(=O)COc3ccc(Cl)cc3)cc2)CC1	15.5%[12.7 µM]	-18.9%	19.7%	0.1%	2.5%
O=C(COc1ccc(Cl)cc1Br)Nc1ccncc1	30.9%[59 µM]	-12.6%	28.2%	10.3%[0.457 µM]	-2.7%
COCC1CCN(Cc2c(C(=O)N3CCc4ccccc4C3)nc3ccc(Cl)cn23)C1 (stereo unspecified)	39.8µM*	-27.3%	25.2%	-34.1%	4.4%
